LGR2 antag: Drosophila LGR2 receptor signaling inhibition. HEK293 LGR2, CRE-luciferase, bursicon-stimulated, 4 h. inhibition, % at 9.99 µM. 0.35% of 380,000 active. AID 720647;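 active means drop in luminescence signal, shown as inhibition above about 50% in the replicate tests, limit read from the data, passing the limit was not always enough; inconclusive means probably only some replicates passing the limit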;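 further: agonist challenge used bursicon conditioned medium at about half maximal strength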
Peg3 prom inh: reduces Peg3 promoter-driven luciferase expression in HeLa; AID 588405; 1.7% of 360,000 active; inhibition, % at 20 µM; HeLa PEG-Prom luciferase reporter, luminescence, overnight;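 active means inhibition of at least 50% at 20 µM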
Mdm2-MdmX inh: inhibitors of human Mdm2/MdmX interaction | SaOS-2 split-luciferase Mdm2/MdmX complementation, luminescence | inhibition, % at 8 µM | 3% of 330,000 active | AID 485346;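 active means inhibition of at least 50% at 8 µM in the primary screen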
CF NFkB inh: cystic fibrosis NF-kB activation inhibition. inhibition, % at 5 µM. KKLEB NF-kB-GFP reporter, PAF-induced, GFP fluorescence overnight. 0.86% of 360,000 active;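 active means at least 50% inhibition at 5 µM, scaled per plate between neutral and stimulator controls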;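 further: PAF is a Pseudomonas aeruginosa culture filtrate used as stimulus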
KKLEB tox: reduces viability of KKLEB cystic fibrosis airway cells. activity change (cytotoxicity), % at 5 µM. AID 602141. KKLEB CF airway cells viability, ATPlite luminescence, overnight; hits give low values; cells stimulated with P. aeruginosa culture filtrate. 0.36% of 360,000 active;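 active means corrected activity change at or below -50% at 5 µM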
HSP90 refold inh: HSP90 refolding inhibition in rabbit reticulocyte lysate; luciferase refolding luminescence, 3 h; inhibition, % at 5.6 µM; 0.91% of 290,000 active;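 active means inhibition above the screen-wide mean plus 3 SD, computed separately per campaign, cut at about 16% in these data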;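 further: inhibitors lower the luminescence because luciferase stays unfolded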
Each line names hits and unclear results; the compound was inactive in the other large screens; ! = a repeat was not active. An excerpt weighted towards active compounds, which were near 3.6% of everything screened.

C=CCn1c(SCC(=O)Nc2sccc2C(N)=O)nc2ccc(Cl)cc2c1=O	Peg3 prom inh 52 (no result: LGR2 antag)
Cc1ccc(C2C(/C=C3/SC(=S)NC3=O)=C(c3cccs3)Oc3ccccc32)cc1 (configuration not stated)	CF NFkB inh 64
O=C(CCCN1C(=O)/C(=C\c2cccs2)SC1=S)Nc1ccc(C(=O)O)cc1	none
NC(Cc1ccc(C(F)(F)F)cc1)c1csc(Nc2nccc(C(F)(F)F)n2)n1 (configuration not stated)	Peg3 prom inh 92 (no result: Mdm2-MdmX inh, HSP90 refold inh)
Oc1c(N=NC(=S)Nc2ccccc2F)c2ccccc2n1Cc1ccccc1	none
O=C(C1CCN(c2ncnc3c2nc2n3CCCCC2)CC1)N1CCN(c2cccc(Cl)c2)CC1	Peg3 prom inh 60
CCNC(=O)C[C@H]1CC[C@H]2[C@@H](COc3ccc(NC(=O)Nc4ccccc4F)cc3C(=O)N2C)O1	none (no result: Peg3 prom inh, Mdm2-MdmX inh, CF NFkB inh, KKLEB tox, HSP90 refold inh)
CCN(CC)S(=O)(=O)c1ccc(N/N=C/c2cc(OC)c(OC)cc2OC)nc1	none
CCOC(=O)c1c(NC(=O)c2cccs2)sc2c1CCCC2	none (no result: LGR2 antag)
Cc1ccc(S(=O)(=O)c2cn(C)c3cc(N4CCN(C)CC4)c(F)cc3c2=O)c(C)c1	Peg3 prom inh 76
CC1=NN(c2ccccc2)C(=O)/C1=C\c1ccc(Oc2ccc([N+](=O)[O-])cc2[N+](=O)[O-])cc1	HSP90 refold inh 16
N=c1c(C(=O)NCc2ccccc2)cc2c(=O)n3ccccc3nc2n1Cc1ccco1	LGR2 antag inconclusive
COc1ccc2c(COC(=O)c3cccc(S(=O)(=O)NCC(C)C)c3)cc(=O)oc2c1	none
Cc1c(CCCl)c(Cl)n2c(nc3ccccc32)c1C#N	Peg3 prom inh 101, CF NFkB inh 78, KKLEB tox -85 (no result: Mdm2-MdmX inh, HSP90 refold inh)
COc1ccc(NC(=O)Nc2ccc3c(c2)C(=O)N([C@H](C)CO)C[C@H](C)[C@H](CN(C)C(=O)Nc2ccc(C(F)(F)F)cc2)O3)cc1	none (no result: Peg3 prom inh, Mdm2-MdmX inh, CF NFkB inh, KKLEB tox, HSP90 refold inh)
CC1=C(C(=O)Nc2ccc([N+](=O)[O-])cc2)C(c2cccc(C(F)(F)F)c2)NC(=S)N1c1ccccc1 (configuration not stated)	Peg3 prom inh 88 (no result: LGR2 antag)
C[C@H]1CN([C@@H](C)CO)S(=O)(=O)c2ccc(C#CC3CCCC3)cc2O[C@H]1CN(C)Cc1ccccc1C(=O)O	none (no result: Peg3 prom inh, Mdm2-MdmX inh, CF NFkB inh, KKLEB tox, HSP90 refold inh)
CC(C)C(Cl)=NOC(=O)Nc1ccc(F)cc1	Peg3 prom inh 55 (no result: Mdm2-MdmX inh, HSP90 refold inh)
COC(=O)c1ccc(COc2ccc(-c3nnn(CC(=O)NC(C)(C)C)n3)cc2)cc1	none
COc1ccc(S(=O)(=O)Nc2cc(Sc3ncn[nH]3)c(O)c3ccccc23)cc1	HSP90 refold inh 76 (no result: LGR2 antag, Peg3 prom inh, Mdm2-MdmX inh, CF NFkB inh, KKLEB tox)
CN1CCN(c2ccc(-c3cc(NC=O)c4ncc(-c5ccccc5)n4c3)cc2)CC1	Peg3 prom inh 79 (no result: Mdm2-MdmX inh, HSP90 refold inh)
CC(C)NC(=O)N(C)C[C@H]1OCCCC[C@@H](C)Oc2ccc(NC(=O)CCC(F)(F)F)cc2C(=O)N([C@@H](C)CO)C[C@@H]1C	none (no result: Peg3 prom inh, Mdm2-MdmX inh, CF NFkB inh, KKLEB tox, HSP90 refold inh)
Cc1cccc2c1c1ccc3c(c1n2C)C(=O)C=CC3=O	Peg3 prom inh 93 (no result: Mdm2-MdmX inh)
COCC(=O)N(C)C[C@H]1Oc2cc(-c3ccc(OC)cc3)ccc2S(=O)(=O)N([C@@H](C)CO)C[C@H]1C	none (no result: Peg3 prom inh, Mdm2-MdmX inh, CF NFkB inh, KKLEB tox, HSP90 refold inh)
COC(=O)c1cccc(NC(=O)c2ccc3c(c2)C(=O)N(C(C)(C)C)C3=O)c1	none
Cc1ccc(C(=O)Nc2nnc(NC(=S)Nc3ccccc3)s2)cc1	CF NFkB inh 65
Cc1noc(C)c1NC(=O)N(C)C[C@@H]1Oc2c(NC(=O)Nc3ccc4c(c3)OCO4)cccc2C(=O)N([C@H](C)CO)C[C@H]1C	none (no result: Peg3 prom inh, Mdm2-MdmX inh, CF NFkB inh, KKLEB tox, HSP90 refold inh)
CCOC(=O)c1ccc(NC2=CC(=O)C(=O)c3ccccc32)cc1	Peg3 prom inh 116, CF NFkB inh 89, KKLEB tox -72 (no result: LGR2 antag)
CN1CCN(c2ccc([N+](=O)[O-])cc2C(=O)c2ccccc2)CC1	none
C[C@@H]1CN([C@H](C)CO)S(=O)(=O)c2ccc(/C=C/c3ccccc3)cc2O[C@H]1CN(C)C(=O)Nc1cc(F)ccc1F	none (no result: Peg3 prom inh, Mdm2-MdmX inh, CF NFkB inh, KKLEB tox, HSP90 refold inh)
C[C@@H]1CN([C@@H](C)CO)C(=O)Cc2cc(NC(=O)Cc3cn(C)c4ccccc34)ccc2O[C@H]1CN(C)S(=O)(=O)c1ccccc1	none (no result: Peg3 prom inh, Mdm2-MdmX inh, CF NFkB inh, KKLEB tox, HSP90 refold inh)
CC(C)(C)n1[nH]c2c3c(ccc2c1=O)C(=O)c1ccccc1C3=O	HSP90 refold inh 17 (no result: LGR2 antag)
CC12C=CC(=O)C=C1CCC1C2C(O)CC2(C)C1CCC2(O)C(=O)CO (configuration not stated)	CF NFkB inh 64 (no result: Mdm2-MdmX inh, HSP90 refold inh)
COCC(=O)Nc1ccc2c(c1)[C@@H]1C[C@H](CC(=O)N3CCCCC3)O[C@@H](CO)[C@@H]1O2	none (no result: Peg3 prom inh, Mdm2-MdmX inh, CF NFkB inh, KKLEB tox, HSP90 refold inh)
C[C@H](CO)N1C[C@H](C)[C@H](CN(C)C(=O)Nc2cccc3ccccc23)Oc2ccc(NS(=O)(=O)c3cccs3)cc2CC1=O	none (no result: Peg3 prom inh, Mdm2-MdmX inh, CF NFkB inh, KKLEB tox, HSP90 refold inh)
CN(C)CCNC(=O)c1cccc(-c2cc(NC=O)c3ncc(-c4cccc(C(F)(F)F)c4)n3c2)c1	Peg3 prom inh 98 (no result: Mdm2-MdmX inh, HSP90 refold inh)
CCCc1cnc(Nc2nc(C(N)Cc3ccc(C(F)(F)F)cc3)cs2)nc1 (configuration not stated)	Peg3 prom inh 96 (no result: Mdm2-MdmX inh, HSP90 refold inh)
O=C(C1CCCN(c2ncnc3c2nc2n3CCCCC2)C1)N1CCN(c2ccc(Cl)cc2)CC1 (configuration not stated)	Peg3 prom inh 56
Clc1ccccc1N1CCN(c2ncnc3nc[nH]c23)CC1	HSP90 refold inh 58
COc1ccc(-n2cc(-c3ccccc3)[n+]3c2CCCCC3)cc1	none
O=C(C1CC1)N1C[C@@H]2N[C@H](C1)C2c1ccc(-c2cccc(F)c2)cc1 (some centres not stated)	LGR2 antag 61! (no result: Peg3 prom inh, Mdm2-MdmX inh, CF NFkB inh, KKLEB tox, HSP90 refold inh)
N#Cc1c(-c2ccc(F)cc2)cc(-c2cccnc2)nc1N	Peg3 prom inh 53
COc1ccc(-c2sc3ccccc3c2C#CCO)cc1	none
Cc1ccc2cc(CN(Cc3ccco3)S(=O)(=O)c3c(C)ccc4nsnc34)c(=O)[nH]c2c1	none (no result: LGR2 antag)
Cn1c(=O)c(/C=C/c2ccccc2)nc2ccccc21	none
O=C(N/N=C/c1ccccn1)c1[nH]c2ccc([N+](=O)[O-])cc2c1-c1ccccc1	Peg3 prom inh 55
Cc1ccc(C(=O)NCCn2cc(SCC(=O)Nc3nnc(C)s3)c3ccccc32)cc1	HSP90 refold inh 50
O=C(NC(c1ccc(Cl)cc1)c1cc(Cl)c2cccnc2c1O)c1cccnc1 (configuration not stated)	Peg3 prom inh 66 (no result: Mdm2-MdmX inh)

Screening data from PubChem.
